Bioassay records as filed in PubChem.
uPA surface inh: blocks generation of uPA at the cell surface. cell surface uPA generation assay, qHTS. actives 0.31% (n = 330,000). AID 540303. Potency, µM (doses to about 38.3 µM), for the others: top-dose activity change, negative = inhibition, actives largely listed as inhibitors; active = well fitted inhibition curve with a large enough effect; inconclusive = small, poorly fitted or top-dose-only effect; inactive = no such curve, though single readings can be large or run the other way; tested in mouse RAW 264.7 cells; also: potency is read from the fitted curve at half-maximal effect; nearly all actives have a fitted effect of over 55% in size
HT1080-NT tox: kills 2HG-producing HT-1080-NT fibrosarcoma cells | HT-1080-NT fibrosarcoma viability, CellTiter-Glo ATP luminescence, 48 h | Potency, µM (top dose mostly 46.1 µM), inactives show at the top dose activity, negative = less viability, actives largely listed as cytotoxic | actives 1.6% (n = 360,000);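 also: NT is the 2HG producing partner of a matched IDH1 knockdown line; potency is read from the fitted curve at half-maximal effect; 0% = DMSO-treated cells and -100% = media-only wells without cells; nearly all actives have a fitted effect of over 55% in size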
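Viability of the 2HG-overproducing fibrosarcoma line after 48 hours of compound exposure at 37 degrees C was determined by luminescence with CellTiter-Glo, and concentration-effect curves were then fitted and categorized.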
HT1080 IDH1KD tx: toxicity to HT-1080 IDH1 knockdown cells (counter line); HT-1080 IDH1 knockdown viability, ATP luminescence, 48 h; Potency, µM (doses to about 46.1 µM), inactives show top-dose activity, negative = toxicity, most hits filed as cytotoxic; actives 2% (n = 360,000); AID 686971;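 also: potency is read from the fitted curve at half-maximal effect; 0% = DMSO wells and -100% = cell-free medium wells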
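Assay cells: HT-1080 with IDH1 knockdown, 750 per well, RPMI/5% FBS. Exposure: 48 h at 37 °C following 2 h pre-incubation. Read: CellTiter-Glo luminescence; fitted concentration-response, curve class assigned.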
IL1B secr inh: inhibitors of inflammasome signaling (IL-1 beta secretion); THP-1 LPS/ATP IL-1B secretion, AlphaLISA, 16 h; hits give low values; actives 4.7% (n = 360,000); AID 743279; activity change, % at 57.5 µM; in the data active = activity change below about -50%; inconclusive = mostly about -30% to -49%
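THP-1 cells pretreated 1 hr with compounds (up to 57.5 uM final), then stimulated with LPS (250 ng/mL final) plus ATP (1.25 mM final); secreted IL-1B measured by AlphaLISA after 16 hr, decreased signal indicating inhibition.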
DT40 TDP1 no CPT: qHTS for Inhibitors of human tyrosyl-DNA phosphodiesterase 1 (TDP1): qHTS in cells in absence of CPT | actives 15% (n = 420,000) | Potency, µM (top dose mostly 46.2 µM), without a hit: at the top dose activity change, negative = growth inhibition, usual class: inhibitors | AID 686978, 2013 | DT40 Tdp1-/- hTDP1 cells, no CPT, ATP luminescence, 48 h; also: potency is read from the fitted curve at half-maximal effect; nearly all actives have a fitted effect of over 55% in size
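Compound effects on proliferation are scored in DT40 Tdp1-/-;hTDP1 cells in the absence of CPT. ATP levels (CellTiter-Glo luminescence) are recorded after a ≥48 hr, 37 °C incubation.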
DT40 TDP1 CPT: growth inhibition of DT40 Tdp1-/-;hTDP1 cells with camptothecin (screen for TDP1 inhibitors); chicken DT40 Tdp1-/-;hTDP1 cells + 20 nM CPT, ATP luminescence, 48 h; Potency, µM (titrated, usually from 46.2 µM), for inactives: top-dose activity change, negative = growth inhibition, usual class: inhibitors; actives 12% (n = 420,000); AID 686979; also: potency is read from the fitted curve at half-maximal effect; nearly all actives have a fitted effect of over 55% in size
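Chicken DT40 Tdp1-/- cells complemented with human TDP1, 400 cells/well, exposed to compounds plus 20 nM camptothecin for at least 48 h at 37 C; viability read as ATP content by CellTiter-Glo luminescence.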
An asterisk follows results filed as active; ? = inconclusive; . = not tested or not shown; ! = not active in a repeat. The list is not random: actives were taken first. Their share in the collection is about 19%. Unless noted, calls follow the shape of the dose curve; as a rule, active = well fitted curve in the direction sought with a large enough effect; inconclusive = small, poorly fitted or top-dose-only effect, or another doubt; inactive = no such curve, though single readings can be large; an effect the other way counts as inactive or inconclusive. Unless noted, % is scaled to controls: 0 for no effect and ±100 for the full control effect.

SMILES | uPA surface inh | HT1080-NT tox | HT1080 IDH1KD tx | IL1B secr inh | DT40 TDP1 no CPT | DT40 TDP1 CPT
C[N+]1(CCF)[C@@H]2CC[C@H]1CC(OC(=O)C(O)(c1ccccc1)c1ccccc1)C2 (stereo not given in full) | . | . | . | . | -2.2% | 11.0%
O=C(NCC1=C(c2cccc3ccccc23)C[C@@H]2CC[C@H]1N2Cc1ccco1)c1ccc([N+](=O)[O-])cc1 | . | ? | ? | -61.5* | 18.4µM* | 20.6µM*
COc1cc(C(=O)N2CCN(c3cccc(C)c3C)CC2)cc(OC)c1OC | ? | 1.16µM* | 0.82µM* | 106.2 | 0.82µM* | 0.82µM*
CN[C@@H](C)[C@@H](O)c1ccccc1 | 29.4% | . | . | -1.5 | 8.5% | -6.3%
N#CC(C#N)=C(C#N)c1ccc(Nc2ccccc2)cc1 | -3.5% | -2.0% | 2.2% | -90.5* | ? | 10.3µM*
CN1c2cc(O)c(N=NC(N)=O)cc2CC1S(=O)(=O)O (stereo not given) | . | . | . | . | ? | -0.4%
Cc1ccc2c(c1)C1CN(C)CCC1N2C(=O)COc1ccc(N(C)C(=O)C(C)(C)C)cc1 (stereo not given) | -12.1% | -2.9% | -0.4% | -76.3* | 18.4µM* | ?
O=c1c2ccccc2nc(-c2ccc([N+](=O)[O-])cc2)n1-c1ccccc1 | 0.2% | 3.2% | 4.7% | 8.0 | -4.2% | -26.3%
C[C@@H]1CN([C@@H](C)CO)C(=O)CCCn2nncc2CO[C@H]1CN(C)C(=O)Oc1cccc2ccccc12 | . | 15.1% | -2.0% | 14.5 | -23.6% | 1.0%
O=C(NC1CCN(Cc2ccccc2)CC1)c1cccc(S(=O)(=O)Nc2ccc(SC(F)F)cc2)c1 | ? | ? | -19.5% | -21.5 | ? | 23.1µM*
CS(=O)(=O)c1ccc(C2=C(CNC(=O)c3ccc([N+](=O)[O-])cc3)[C@H]3CC[C@@H](C2)N3CCOc2ccccc2)cc1 | . | -9.9% | -20.4% | -20.4 | 14.6µM* | ?
COc1c(C)cc(C(=O)C2CCCN(Cc3ccccn3)C2)cc1C (stereo not given) | -6.3% | -1.4% | -10.3% | 12.2 | 18.4µM* | ?
COc1ccc(-n2nnnc2C(CCc2ccccc2)N2CCC3(CC2)C(=O)NCN3c2ccccc2)cc1 (stereo not given) | . | ? | ? | -67.1* | ? | ?
CCOC(=O)CC(NC(=O)C(Cc1ccc(N(CCCl)CCCl)cc1)NC(C)=O)C(=O)OCC (stereo not given) | -9.2% | ? | ? | -78.7* | 0.517µM* | 1.46µM*
C[C@H](CO)N1C[C@H](C)[C@@H](CN(C)C(=O)NC2CCCCC2)Oc2c(NC(=O)Nc3ccc4c(c3)OCO4)cccc2C1=O | 8.6% | 1.5% | 2.9% | -14.2 | ? | ?
Cc1cccc(-n2c(CC3C(=O)Nc4ccc(C)cc43)nc3ccccc3c2=O)c1 (stereo not given) | . | . | . | . | 20.6µM* | ?
Cc1ccc(-c2cn3c(=S)[nH]nc3s2)cc1 | -2.8% | -2.9% | 3.2% | 12.7 | ? | -27.2%
COCCNC(=O)c1c(NC(=O)c2ccc(Br)o2)n(Cc2ccccc2)c2nc3ccccc3nc12 | -1.0% | 2.8% | -0.4% | -10.0 | ? | 18.4µM*
C=CCN1CC[C@]23c4c5ccc(O)c4O[C@@H]2C(=O)CC[C@]3(O)[C@H]1C5 | . | . | . | . | -11.4% | -2.9%
CCOc1ccccc1Oc1coc2cc(OC(=O)c3ccco3)ccc2c1=O | -7.3% | -6.4% | -27.9% | 3.3 | ? | -27.0%
CNC(=O)Nc1ccc(C(=O)N/N=C\C23CC[C@@H](O)CC2(O)CC[C@@H]2[C@@H]3CCC3(C)C(C4=CC(=O)OC4)CCC23O)cc1 (stereo not given in full) | 0.6% | ? | ? | 29.7 | 21.9% | -11.3%
CC1(C)N(O)C(c2ccc(C(=O)O)cc2)=[N+]([O-])C1(C)C | . | . | . | . | -13.4% | 8.7%
O=C(O)c1ccc([N+](=O)[O-])c([N+](=O)[O-])c1 | 1.6% | 5.4% | 1.1% | -2.2 | -16.1% | -9.6%
COc1ccc(C(=O)N2C[C@H]3C[C@@H](C2)c2cccc(=O)n2C3)cc1OC | 10.6% | 14.2% | 1.7% | -10.5 | -0.2% | 20.1%
CCCCCCC(C)(C)c1ccc([C@@H]2C[C@H](O)CC[C@H]2CCCO)c(O)c1 | 14.7% | 2.59µM* | 4.61µM* | -67.1* | 18.4µM* | 20.6µM*!
SMILES | uPA surface inh | HT1080-NT tox | HT1080 IDH1KD tx | IL1B secr inh | DT40 TDP1 no CPT | DT40 TDP1 CPT
Oc1ccc(Cl)cc1 | -16.5% | -0.8% | 1.5% | 24.0 | -4.4% | -5.2%
CCN(CC)CCCOC(=O)C(OC)(c1ccccc1)c1ccccc1 | -5.8% | -11.3% | -6.1% | -5.8 | -2.2% | -32.1%
CN(CCc1ccccc1)C(=O)c1ccc(NC(=O)Cc2cccc([N+](=O)[O-])c2)cc1 | 5.3% | -6.1% | 1.3% | -50.8* | ? | ?
CCCCCN1C(=O)c2cc(OC)ccc2[C@@]2(C(=O)OCC)Cc3cc(OC)ccc3[C@@H]12 | . | 14.6µM* | 13µM* | -69.3* | 5.17µM* | 10.3µM*
O=C(CNC(=O)c1ccc(Br)cc1)NCC(=O)OCC(=O)c1ccc([N+](=O)[O-])cc1 | 0.4% | 2.7% | 0.0% | 15.2 | -13.9% | ?
O=C(c1cccnc1)N1Cc2ccccc2-n2nncc2C1 | . | 2.0% | 2.9% | 24.1 | 6.8% | -26.4%
COc1ccc(CCNC(=O)c2ccc3c(c2)CCN3S(=O)(=O)c2ccc(C)cc2)cc1OC | . | . | . | . | 13µM* | 20.6µM*
CN(C)c1ccc(C2C3C=CC(C3)C2(C#N)C(=O)O)c(Br)c1 (stereo not given) | 16.4% | 13.4% | 3.6% | -15.6 | -1.6% | -2.4%
O=C(CN1CC(c2ccccc2)CC1=O)Nc1ccc(F)cc1 (stereo not given) | -51.1% | 10.8% | 6.9% | -23.1 | -14.9% | 2.91µM*
COc1ccc(NC2=NCC(C)S2)cc1 (stereo not given) | -5.4% | 23.0% | 1.5% | -15.3 | 11.1% | 15.7%
O=c1c2ccccc2nc(Cc2ccccc2)n1-c1ccc(O)cc1 | 6.5% | -27.2% | -10.7% | -21.2 | ? | ?
Cc1ccc(-n2c(O)c(/C=N/Nc3ccccc3)c(=O)[nH]c2=O)cc1C | 1.8% | ? | 6.51µM* | -1.9 | -17.6% | 23.7%
O=C1N[C@@H](Cc2ccccc2)COC(=O)[C@@H](Cc2ccc(F)cc2)C/C=C\C[C@@H]1CC(=O)N(CCO)Cc1ccccc1 | ? | ? | ? | ? | 18.4µM* | 23.1µM*
CCOc1cc(/C=N/NC(=O)c2cccs2)ccc1OC(=O)N1CCOCC1 | -5.0% | -28.3% | -26.3% | 7.2 | 16.4µM* | ?
